# Hits are enriched below; roughly 0.81% of the tested compounds scored in any of these assays.
# TRPML1 inh: inhibitors of human TRPML1 channel. TRPML1-inducible cells, Ca2+ dye fluorescence, FDSS; hits give low values; inhibition of EC80 agonist-evoked calcium signal. activity change, negative = inhibition, % (concentration not given with the values). hit rate 0.02% among 390,000. AID 624415; in the data active = activity change below about -50%; inconclusive = between about -30% and that limit;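 also: stimulus is agonist 54-4 at its EC80 concentration; % is scaled to controls: 0 for no effect and ±100 for the full control effect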
# Target sequence (Q9GZU1 whole entry, looked up): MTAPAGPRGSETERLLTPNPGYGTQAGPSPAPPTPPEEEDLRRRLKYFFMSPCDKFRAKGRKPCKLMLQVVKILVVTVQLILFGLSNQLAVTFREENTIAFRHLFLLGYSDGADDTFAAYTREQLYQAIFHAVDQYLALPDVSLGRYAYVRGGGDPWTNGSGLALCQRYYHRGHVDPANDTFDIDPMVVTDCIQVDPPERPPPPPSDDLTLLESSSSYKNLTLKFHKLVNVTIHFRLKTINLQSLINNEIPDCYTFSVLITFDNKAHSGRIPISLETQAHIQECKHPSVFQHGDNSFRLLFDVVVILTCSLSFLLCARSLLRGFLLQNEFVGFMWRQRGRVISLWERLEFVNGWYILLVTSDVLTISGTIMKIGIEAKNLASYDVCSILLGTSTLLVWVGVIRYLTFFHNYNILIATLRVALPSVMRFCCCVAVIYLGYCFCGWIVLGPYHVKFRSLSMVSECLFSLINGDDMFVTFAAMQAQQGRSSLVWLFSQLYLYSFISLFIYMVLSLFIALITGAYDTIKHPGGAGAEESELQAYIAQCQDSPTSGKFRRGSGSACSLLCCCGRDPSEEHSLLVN
#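 TRPML1-DL cells, Tet-induced overnight (~16 h, 37 °C) at 1,500 cells/well, were loaded with Ca8 no-wash dye plus quencher for 45-90 min at room temperature. Compounds were pinned during FDSS kinetic reading; agonist 54-4 at EC80 (4 uM final) then added.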
# TRPML1 ag: human mucolipin-1 channel agonism. Q9GZU1. TRPML1-expressing cells, Ca2+ dye fluorescence, FDSS. activation, % (no concentration beside the values). hit rate 0.12% among 410,000; in the data active = activation above about 50%; inconclusive = mostly about 30% to 49%; also: 0% is about no effect
#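 Kinetic FDSS Ca2+ read in Tet-induced TRPML1-DL cells (ABD Ca8 dye plus quencher, 45-90 min RT loading): baseline, then compound, then 110 s agonist window; EC80 agonist 54-4 at 4uM final added afterwards for a 110 s antagonist window.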
# PTAP TSG101 blk: blocks PTAP/TSG101 interaction to inhibit HIV-1 budding | Fluorescence polarization, FITC-PTAP peptide / Tsg101 binding | Potency, µM (top dose mostly 115 µM), for inactives: at the highest dose activity change, negative = inhibition, hits mostly inhibitors | 340,000 tested, under 10 active; active = well fitted inhibition curve with a large enough effect in the main read-out, with a control signal flat, not every such curve was filed as active; inconclusive = small, poorly fitted or top-dose-only effect, or effect the other way, or a change in a side signal; inactive = no such curve, though single readings can be large or run the other way; also: potency is read from the fitted curve at half-maximal effect; % of control where 0% means no effect
#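 Fluorescence polarization binding of Tsg101 binding domain (10 uM final) to FITC-labeled PTAP peptide (50 nM final) in HEPES pH 7.5 buffer with NaCl, Tween 20, EDTA, TCEP. Compounds added before peptide; binding 20 min at RT.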
# TRHR enhancer: allosterically enhances the human TRH receptor. P34981. TRHR cells, fluo-8 calcium fluorescence, EC20 TRH enhancement. enhancement, % at 2 µM. hit rate 0.66% among 360,000. AID 493056; in the data active = enhancement above about 30%; also: 0% is about no effect
#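 Enhancer read-out: after compound pinning and an initial kinetic agonist-mode read, an EC20 of TRH (10 nM final) was injected and fluo-8 calcium signal (Ex 480/Em 530) followed at 1 s/cycle for 100 cycles in TRHR-expressing cells.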
# TRHR agonist: agonists of human TRH receptor; AID 493084; activation, % at 2 µM; hit rate 0.18% among 360,000; TRHR cells, calcium flux fluo-8, FDSS agonist mode; P34981; in the data active = activation above about 30%; also: 0% is about no effect
#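 Agonist-mode FDSS calcium read (Ex 480/Em 530, 1 s cycles) in 1536-well TRHR cells with fluo-8 dye, after 10-cycle baseline and 23 nL compound addition; TRH at EC20 (10 nM final) added afterwards for the enhancer phase.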
# Active calls of the source: *; ? = inconclusive; . = no result shown; ! = not confirmed by another sample.
SMILES,TRPML1 inh,TRPML1 ag,PTAP TSG101 blk,TRHR enhancer,TRHR agonist
O=S(=O)([O-])CCC[n+]1c(/C=C\Nc2ccccc2)oc2ccc(-c3ccccc3)cc21,.,.,.,27,118*
Cc1nn(-c2ccc(N3CCOCC3)nn2)c(C)c1CCC(=O)NCc1ccc(F)cc1,14,0,-1%,34*!,0
O=C(C[n+]1cccc2cccc(O)c21)c1ccc(Br)cc1,.,0,.,.,.
COc1ccc(Cl)cc1NC(=S)NCc1ccccn1,-5,-1,-1%,31*,0
CN(C(=O)COc1ccccc1C(=O)Nc1ccccc1)c1ccccc1,.,0,.,.,.
O=C(CSc1nnc(Cc2ccccc2)n1-c1ccccc1)NNC(=O)Cc1ccccc1,0,0,-6%,31*,0
CN(C)Cc1ccccc1Sc1ccc(O)cc1O,-2,0,-2%,30*,0
Cc1cccc(CCN2C(Nc3ccccc3)=NC[C@@H]2CC(C)C)c1,-2,26,-3%,-24,41*
CCn1c(SCC(N)=O)nc2c1c(=O)n(C)c(=O)n2C,-3,0,1%,2,1
O=C(Oc1ccc(Br)cc1C(=S)N1CCOCC1)c1ccc([N+](=O)[O-])cc1[N+](=O)[O-],-3,-2,1%,36*,0
Cc1[nH]nc2c1C(c1ccc(-c3ccc(Cl)cc3)o1)C(C#N)=C(N)O2 (configuration not stated),-2,1,0%,31*,0
Cc1nc(C#N)nc(Oc2ccccc2)c1Cl,.,-1,.,.,.
CC(C)(C)n1ncc2c(=O)n(Cc3cccc(-c4ccccc4)c3)cnc21,39,4,.,.,.
COc1ccc(CC(=O)NO)cc1OC,.,0,.,.,.
CC(C)Cn1c(-c2ccco2)n[nH]c1=S,5,0,-3%,35*,0
Cc1ccc(C2CCN(C(=O)c3cnn(-c4cccc(Cl)c4)c3C3CCN(C(=O)OC(C)(C)C)CC3)C2)cc1 (configuration not stated),-1,59*,.,-3,3
CC(C)(C)OC(=O)N1CCC(c2c(C(=O)N3CCN(Cc4ccccc4)CC3)cnn2-c2cccc(Cl)c2)CC1,-26,92*,.,-13,2
CCCCCc1ccc(-c2cn(Cc3ccc4c(c3)C(=O)c3ccccc3C4=O)nn2)cc1,.,0,.,.,.
CC1(C)C2CCC(C2)C1C/C=N/NC(N)=S (configuration not stated),-5,2,0%,33*,0
Cc1cc2c(s1)c1cnn(Cc3ccc(F)c(F)c3)c(=O)c1n2C,.,.,.,1,0
COCCOC(=O)N1CCN(/[N+]([O-])=N/Oc2ccc([N+](=O)[O-])cc2[N+](=O)[O-])CC1,-4,3,.,.,.
CC(C)(C)n1ncc2c(=O)n(Cc3cc(F)ccc3Cl)cnc21,-2,2,.,.,.
Cc1cc(C)n(CCc2nc3c4ccccc4n(CC#N)c(=O)n3n2)n1,7,-1,-8%,15,0
O=C(NC1CCN(Cc2ccccc2)C1)c1cc(COc2ccc(F)cc2F)on1 (configuration not stated),25,1,-4%,31*,0
Cc1cc(C)c2nccc(/C=C/c3ccc(N(C)C)cc3)c2c1,.,15,.,.,.
SMILES,TRPML1 inh,TRPML1 ag,PTAP TSG101 blk,TRHR enhancer,TRHR agonist
NC(=Nc1ccc(Cl)cc1)c1ccccc1,-5,65*,2%,-19,31*
Cc1ccc(-c2nnn(C/C(N)=N/O)n2)cc1,-7,0,-5%,36*,4
CNC(=O)CSc1nc2cccnc2n1C1CCCCC1,.,.,-6%,0,0
CN(C)c1ccc(C(=O)Oc2cc(O/N=[N+](\[O-])N(C)C)c([N+](=O)[O-])cc2[N+](=O)[O-])cc1,-10,1,.,.,.
O=C(Nc1cc([N+](=O)[O-])ccc1O)c1ccc2c(c1)C(=O)N(Cc1ccco1)C2=O,-11,0,4%,39*,0
Cc1cccc(C(=O)Nc2nnc(SCC(=O)NC3CC3)s2)c1,-52*,0,0%,0,0
CCCc1nc(SC)[nH]c(=O)c1C,17,1,-6%,34*,0
COC(=O)c1ccc(Cn2nnc3c(=O)[nH]c(C4CCCN(S(=O)(=O)c5ccccc5Cl)C4)nc32)cc1 (configuration not stated),0,-1,-6%,30*!,1
CCOC(=O)N1CCN(C(=O)CCn2c(=S)[nH]c3ccsc3c2=O)CC1,48,1,-2%,39*,-1

# From PubChem BioAssay
